# Assay outcomes from PubChem BioAssay.
# S2 tox: cell viability loss in ATXN counter-screen. S2 cells (HEK-293 line with an ATXN2-luciferase reporter) viability, CellTiter-Fluor protease fluorescence, 24 h. Potency, µM (titrated, usually from 56.7 µM), hits mostly cytotoxic. actives 0.49% (n = 400,000); also: nearly all actives have a fitted effect of over 40% in size
# HepG2 tox: counter-screen for TGF-b inhibitors: cytotoxicity in HepG2 cells; HepG2 CAGA-GFP viability, ATP luminescence, 18 h; Potency, µM (highest dose often 46.1 µM), inactives show at the highest dose activity change, negative = cytotoxicity, hits mostly cytotoxic; actives 0.76% (n = 410,000)
#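 CellTiter-Glo luminescence gave cytotoxicity after 18 hours at 37 degrees C. The cells were HepG2 CAGA-GFP in 1% FBS DMEM, stimulated with 500 pg/mL TGF-beta after compound addition. %Activity was normalised to no-cell wells (complete cell-killing) and DMSO (no toxicity), and curves were fitted and classified.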
# TGFb inhibitor: blocks TGF-b signaling. actives 1.2% (n = 410,000). HepG2 CAGA-GFP TGF-b/SMAD3 reporter, GFP fluorescence, 18 h; TGF-beta stimulated, 500 pg/mL final. AID 588855. Potency, µM (titrated, usually from 46.1 µM), inactives show at the top dose activity, negative = inhibition, most hits filed as inhibitors; also: % is scaled to controls: 0 for no effect and ±100 for the full control effect; nearly all actives have a fitted effect of over 65% in size
#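 GFP signal (ex488/em500-530) from TGF-beta-stimulated HEPG2 CAGA-GFP cells, 500 pg/mL final, 18 h at 37 degrees C in DMEM plus 1% FBS, normalized to unstimulated and DMSO-stimulated controls.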
# ATXN2 expr inh: reduces ATXN2 reporter expression in HEK-293 cells; AID 1745845; Potency, µM (highest dose often 57 µM), inactives show at the highest dose activity change, negative = inhibition, most hits filed as inhibitors; HEK-293 ATXN2-luciferase reporter, luminescence, 24 h; actives 0.72% (n = 360,000); also: % is scaled to controls: 0 for no effect and ±100 for the full control effect; nearly all actives have a fitted effect of over 55% in size
#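 qHTS (up to 57 uM final) was run with 24 h compound exposure of reporter cells at 37 °C. Each well was multiplexed: SteadyGlo luminescence measured ATXN2-luciferase expression after a fluorogenic Gly-Phe-AFC viability readout (25 uM final).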
# Gal4-VP16 FLuc: inhibits Gal4-VP16 luciferase reporter, ROR gamma counter-screen; Drosophila S2 Gal4-VP16 UAS-luciferase, luminescence, 20 h; Potency, µM (series often up to 53.6 µM), without a hit: at the top dose activity, negative = inhibition, most hits filed as inhibitors; actives 3.5% (n = 310,000);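 also: Gal4-VP16 expression switched on by copper sulfate through the metallothionein promoter; % is scaled to controls: 0 for no effect and ±100 for the full control effect; nearly all actives have a fitted effect of over 50% in size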
# RORgamma inh: blocks mouse ROR gamma transcriptional activity; Drosophila S2 Gal4-RORgamma UAS-luciferase reporter, 20 h; Potency, µM (highest dose often 53.6 µM), inactives show at the highest dose activity change, negative = inhibition, most hits filed as inhibitors; actives 5.4% (n = 310,000); also: % is scaled to controls: 0 for no effect and ±100 for the full control effect; nearly all actives have a fitted effect of over 60% in size
# Target sequence (P51450 whole entry, looked up, the tested form may be a part): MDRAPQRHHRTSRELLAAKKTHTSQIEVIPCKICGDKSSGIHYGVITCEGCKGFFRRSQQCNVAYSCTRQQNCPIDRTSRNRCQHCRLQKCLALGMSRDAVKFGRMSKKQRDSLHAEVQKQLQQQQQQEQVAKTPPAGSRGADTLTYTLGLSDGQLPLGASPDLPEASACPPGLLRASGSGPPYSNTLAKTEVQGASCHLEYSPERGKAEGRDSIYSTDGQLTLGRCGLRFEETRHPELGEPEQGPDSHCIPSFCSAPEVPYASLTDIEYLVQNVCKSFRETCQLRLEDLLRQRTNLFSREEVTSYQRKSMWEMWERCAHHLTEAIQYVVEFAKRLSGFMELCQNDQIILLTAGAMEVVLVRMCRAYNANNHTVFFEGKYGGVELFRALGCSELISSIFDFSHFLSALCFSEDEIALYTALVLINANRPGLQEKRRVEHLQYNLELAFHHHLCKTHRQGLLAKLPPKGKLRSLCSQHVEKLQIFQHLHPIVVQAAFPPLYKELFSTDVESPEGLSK
#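 In this cell-based reporter format, copper sulfate (700 uM final) drives Gal4–ROR gamma fusion expression from a metallothionein promoter in Drosophila Schneider cells; compounds preincubated 1 hr, reporter read after 20 hr at ambient temperature.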
# * hit, by the source's call; i = inactive; u = inconclusive; x = no result shown; [ ] = another dose, or the depositor's remark. This is a sample that favours compounds with a hit; in the whole collection about 6.3% have one here. Calls follow the shape of the dose curve; as a rule, active = well fitted curve in the direction sought with a large enough effect; inconclusive = small, poorly fitted or top-dose-only effect, or another doubt; inactive = no such curve, though single readings can be large; an effect the other way counts as inactive or inconclusive. Potency is read from the fitted curve at half-maximal effect.
SMILES,S2 tox,HepG2 tox,TGFb inhibitor,ATXN2 expr inh,Gal4-VP16 FLuc,RORgamma inh
CC(C)Cn1c(-c2ccccc2F)n[nH]c1=S,i,0%,-8%,2%,10µM*,5.6µM*
Nc1[nH]c(N=NC(=O)c2ccccc2)c2ccccc12,i,2%,5%,15%,u,8.9µM*
COc1ccc(C(=O)NC(=S)NNC(=O)c2ccc(NC(C)=O)cc2)cc1Br,u,9%,4%,-6%,u,7.9µM*
CC1(C)N=C(N)N=C(N)N1c1cccc(C#N)c1,i,2µM*,-9%,-10%,x,x
C[C@H](NC(=O)c1nc[nH]c1C(=O)N1CCN(C(=O)OC(C)(C)C)CC1)C(=O)OCc1ccccc1,i,0%,u,11%,-3%,u
O=C(/C(=C(\O)c1ccccc1)c1nc2ccccc2[nH]1)c1ccccc1,i,-39%,-16%,-5%,u,7.9µM*
CCc1nc(N2CCN(C(=S)NCCCOC)CC2)c2c3c(sc2n1)CCCC3,u,-34%,u,u,u,14µM*
O=c1ccsn1Cc1ccccc1,i,-30%,u,12%,4.5µM*,2.2µM*
S=c1[nH]nc(COc2ccccc2)n1/N=C/c1ccccc1Cl,i,-3%,0%,-8%,13µM*,6.3µM*
OC1C(Br)=Cc2ccccc21 (stereo not drawn),x,-12%,6%,x,x,x
Cc1cccc(NC(=S)NN2CCN(C)CC2)c1C,i,-1%,-8%,0%,9%,9%
CCOc1ccc(C(=O)N/N=C/c2cc(Cl)ccc2[N+](=O)[O-])cc1,i,-2%,-10%,-8%,5.6µM*,u
COC(=O)c1sccc1S(=O)(=O)Nc1ccc(C(O)(C(F)(F)F)C(F)(F)F)cc1,u,-30%,u,-9%,x,x
CC(=O)C1=C(c2cccc([N+](=O)[O-])c2)N(C(C)=O)n2c(C)nnc2S1,u,11µM*,11µM*,u,u,5µM*
OCCCNCc1cc2cc3c(cc2nc1N1CCN(c2cccc(Cl)c2)CC1)OCO3,i,x,x,x,x,x
O=C(NCc1ccccn1)C1C2C=CC(C2)C1C(=O)Nc1ccc(F)cc1 (stereo not drawn),i,-6%,-1%,2%,11%,16%
CSc1ccc(NC(=O)Nc2cc(C)ccn2)cc1,i,8%,4%,50%,u,8.9µM*
O=C(Nc1ccc(Br)cc1)c1cccc(-n2cnnn2)c1,i,-14%,-16%,-3%,-4%,u
Cc1cc(NC(=S)NC(=O)c2ccco2)c2ccccc2n1,i,-9%,u,-8%,1%,11µM*
FC(F)(F)c1ccccc1NC(=S)N1CCc2ccccc2C1,u,15%,-27%,x,u,16µM*
C/C(CC(=O)N1CCN(C=O)CC1)=N\NC(=O)c1cc2ccccc2cc1O,i,2%,0%,-4%,-19%,-28%
Cc1cc(SCC#N)n2nc(C)c(-c3ccc(Cl)cc3)c2n1,u,-14%,-1%,-22%,u,16µM*
CCCCCCCCCCCCCCCC[n+]1ccc(C)c2ccccc21,x,11µM*,7.1µM*,x,x,x
CCOC(=O)N1CCN(C(=O)c2ccc(Cn3c(=S)[nH]c4ccc(Br)cc4c3=O)cc2)CC1,i,-5%,-1%,u,14µM*,u
OC[C@H](Cc1ccccc1)Nc1nc(Oc2ccc3c(c2)CCC3)nc2c1ncn2Cc1ccc(-c2ccccc2)cc1,x,x,x,139%,x,x
SMILES,S2 tox,HepG2 tox,TGFb inhibitor,ATXN2 expr inh,Gal4-VP16 FLuc,RORgamma inh
COc1ccc(CC(=O)NCc2n[nH]c(=S)n2-c2cccc(C)c2)cc1,i,10%,0%,4%,4%,-34%
COc1cnc(-c2ccccn2)[nH]c1=O,i,9%,18%,-9%,0%,-24%
CCc1ccc(OCc2n[nH]c(=S)n2C(C)CCCC(C)C)cc1 (stereo not drawn),u,-118%,u,u,-22%,6.3µM*
N#C/C(=C(/O)COC(=O)CSc1ccc(Cl)cc1)c1nc2ccccc2[nH]1,14µM*,-14%,17%,28µM*,11µM*,10µM*
CC(C)Cn1c(-c2csc3c2CCCC3)n[nH]c1=S,i,-22%,-1%,-8%,5µM*,2.8µM*
Cc1ccsc1/C=C\C1=NCCCN1C,x,x,x,x,3%[17 µM],-15%[2.98 µM]
O=C(Nc1ccccc1C(=O)N/N=C/c1ccco1)c1ccc(Cl)cc1,i,-55%,-10%,x,4µM*,2.8µM*
O=C(CCCCCNc1nc(=S)[nH]c2ccccc12)NCc1ccccc1Cl,x,x,x,x,u,18µM*
Nc1ccc(C(=O)O)cc1,i,-16%,-4%,1%,0%,0%
COc1cccc(CN2CCC3(CC2)c2ccccc2[C@@H](NC(=O)c2ccccc2)[C@@H]3O)c1O,i,x,x,x,x,x
CCOC(=O)c1cnc(-n2nc(C)cc2C)nc1Nc1ccc2c(c1)OCO2,x,x,x,x,-2%,-29%[10 µM]
CC1(C)CC(=O)C(C=Nc2ccc(N)cc2)=C(O)C1,u,-7%,-6%,-10%,u,-8%
COc1ccc(NC(=O)c2cc3cc(OC)ccc3oc2=O)cc1,i,13%,21%,0%,x,x
CCCCOc1ccc(C2C(=O)N(C3CCCCC3)CC(=O)N2CCCC)cc1 (stereo not drawn),x,-14%,0%,x,x,x
CC(C)(C)NC(=O)NC(=O)COC(=O)C1CCN(S(=O)(=O)c2cccs2)CC1,i,5%,-1%,1%,x,x
